# Measured values as given in PubChem BioAssay AID1051 (The Scripps Research Institute Molecular Screening Center, 2008).
# Among all 99,000 compounds or so, about 340 (0.34%) were called active. This is one part of a sample in which actives are shown more often than they occur. No stated cut-off is given here; in the data, active means TR-FRET ratio above about 2300; inactive means the rest.
# Assay: TR-FRET detection interference compounds, primary screen, artefact control for PPARgamma SRC-1 recruitment agonists, biochemical, TR-FRET emission ratio (AID 1051)
# Conditions: TR-FRET detection artefact counter-screen, at 8 µM, stronger effect = higher value
row,SMILES,TR-FRET ratio
1,CN(C)C(=O)N1CCNCC1,1920 (inactive)
2,CC1CCCCC1NC(=O)COC(=O)Cc1ccc(Br)cc1 (stereo unspecified),1500 (inactive)
3,Cc1cc(C)cc(C(=O)N(CCc2ccccc2)C2=CC3CCC(C2)N3C)c1 (stereo unspecified),1720 (inactive)
4,CC(=O)Nc1ccc(/C=N/NC(=O)c2cccs2)cc1,1750 (inactive)
5,Cc1ccc(N2C(=O)C(CC(=O)Nc3cccc(F)c3)N(CCc3ccncc3)C2=O)cc1 (stereo unspecified),1810 (inactive)
6,Cc1cc(C)nc(/N=C2\NC(=O)CC(C(=O)O)N2c2ccc(Cl)cc2Cl)n1 (stereo unspecified),1900 (inactive)
7,CCc1[nH]nc(C(=O)N2CCCC(CNS(=O)(=O)c3cccs3)C2)c1C (stereo unspecified),1580 (inactive)
8,CNS(=O)(=O)c1ccc(N2CCCC2=O)c([N+](=O)[O-])c1,1690 (inactive)
9,CC(C)CC(CC(C)C)=NNC(=O)c1ccc(CSc2nncn2C)cc1,1890 (inactive)
10,O=C(CCN1C(=O)c2ccccc2C1=O)NNC(=O)c1ccc(Cl)cc1Cl,2130 (inactive)
11,O=C(COC(=O)c1cc(-c2cccs2)nn1-c1ccccc1)Nc1cc([N+](=O)[O-])ccc1Cl,2060 (inactive)
12,COc1ccnc(Oc2ccccc2)n1,1760 (inactive)
13,Cc1noc(C)c1COc1cccc(C(=O)Nc2cccnc2)c1,1740 (inactive)
14,Cn1c(N)c(C(=O)COC(=O)c2ccccc2NCc2ccco2)c(=O)n(C)c1=O,1870 (inactive)
15,CCN(CCCNC(=O)CSc1cc(=O)n(C)c2cc(Cl)ccc12)Cc1ccccc1,3020 (active)
16,COC(=O)C(C)N=Cc1ccccc1 (stereo unspecified),1960 (inactive)
17,O=C(c1ccc(OC2CCN(Cc3ccccn3)CC2)cc1)N1CCCCCC1,1590 (inactive)
18,CC(=O)NC1=NN(C(C)=O)C(C)(c2ccc(C)cc2)S1 (stereo unspecified),1950 (inactive)
19,Cc1ccc(S(=O)(=O)NCCC(=O)Nc2ccc(C)c(Cl)c2)cc1C,1870 (inactive)
20,O=C(COC(=O)/C=C/c1cccc(Cl)c1)NCCc1ccccc1,1750 (inactive)
21,O=C(CO/N=C/c1ccccc1OC(F)F)NC1CCCC1,2060 (inactive)
22,O=C(NCc1ccccn1)c1cc(Br)ccc1Cl,1780 (inactive)
23,COC(=O)c1c(C)[nH]c(C)c1-c1ccc([N+](=O)[O-])cc1,1710 (inactive)

row,SMILES,TR-FRET ratio
1,CSc1ccc(CN2C(=O)NC3(CCCCCC3)C2=O)cc1,1630 (inactive)
2,O=C(Cc1cccs1)Nc1cccc(-c2nc3ccccc3[nH]2)c1,1820 (inactive)
3,O=C(NCc1cccs1)c1cc(-c2ccccn2)nc2ccc(Br)cc12,2520 (active)
4,O=C(CCc1ccc(S(=O)(=O)N2CCOCC2)cc1)NN=C1CCCCCCC1,1980 (inactive)
5,CCc1cccc(C)c1NC(=O)COC(=O)Cc1ccsc1,1600 (inactive)
6,COc1ccc(Cc2nnc(NC(=O)Cc3cccs3)s2)cc1,1780 (inactive)
7,CCCCOc1ccc(C(=O)NCC(=O)OCC(=O)N2CCN(S(=O)(=O)c3ccc(C)cc3C)CC2)cc1,1610 (inactive)
8,CN(CCOc1ccc(Br)cc1)CC(=O)Nc1cccc(S(=O)(=O)NC2=NCCC2)c1,1830 (inactive)
9,O=C(CCC1CCCN(C(=O)Cc2ccc(F)cc2)C1)N1CCN(c2ccccn2)CC1 (stereo unspecified),1640 (inactive)
10,O=C(O)Cc1sc(-c2ccccc2)nc1-c1cccs1,2910 (active)
11,CN1CCN(C(=O)N2c3ccccc3CCc3ccccc32)CC1,1720 (inactive)
12,O=C(Nc1ccc(N2CCN(C(=O)c3cccs3)CC2)cc1)c1cccnc1Cl,1580 (inactive)
13,CS(=O)(=O)N(CC(=O)NC1CCCC1)Cc1ccc(F)cc1,1700 (inactive)
14,COc1cc(/C=C/C(=O)OCC(=O)N2CCOCC2)ccc1OCC#N,1960 (inactive)
15,CC(=O)N/N=C(\C)c1ccc(Br)cc1Br,1740 (inactive)
16,CCc1nnc(NC(=O)/C=C/c2ccc(C)o2)s1,1650 (inactive)
17,CCNc1ccc(C(=O)OCC(=O)N2c3ccccc3NC(=O)C2(C)C)cc1[N+](=O)[O-],1810 (inactive)
18,Cc1cccc(-c2nc3ccccc3c(=O)n2NC(=O)Cc2ccc(Cl)cc2)c1,1630 (inactive)
19,CCOc1c(CNCc2ccc(C(=O)O)cc2)cccc1OC,1910 (inactive)
20,Cc1ccc(C(=O)NC(=S)Nc2ccccc2C)cc1,1630 (inactive)
21,Cn1cnnc1SCc1nnc(-c2ccccc2Br)o1,1590 (inactive)
22,Cc1c(CN2CCCC(C(=O)c3cccc(Cl)c3)C2)c(=O)n(-c2ccccc2)n1C (stereo unspecified),1510 (inactive)
23,O=C(COC(=O)c1cc(S(=O)(=O)N2CCCCC2)ccc1Cl)NCc1ccco1,1930 (inactive)
